# For some of these results: Results with a measured potency or affinity are listed apart.
# Columns and labels:
# Set-up in all cases: scale not given: direction of the effect not stated beside the values
# [1] = molecular target: Protein translocase subunit SecA (Escherichia coli (strain K12)) (UniProt P10408); assay: Assay to Identify E. coli SecA ATPase Inhibitors; type: functional; conditions: 30 µM
# [2] = molecular target: T1, Ubiquitin-activating enzyme e1, putative (Leishmania donovani (strain BPK282A1)) (UniProt E9BSI1); assay: Leishmania donovani Ubiquitin Activating Enzyme (LdE1); type: functional; conditions: 30 µM
# T1 sequence (whole entry): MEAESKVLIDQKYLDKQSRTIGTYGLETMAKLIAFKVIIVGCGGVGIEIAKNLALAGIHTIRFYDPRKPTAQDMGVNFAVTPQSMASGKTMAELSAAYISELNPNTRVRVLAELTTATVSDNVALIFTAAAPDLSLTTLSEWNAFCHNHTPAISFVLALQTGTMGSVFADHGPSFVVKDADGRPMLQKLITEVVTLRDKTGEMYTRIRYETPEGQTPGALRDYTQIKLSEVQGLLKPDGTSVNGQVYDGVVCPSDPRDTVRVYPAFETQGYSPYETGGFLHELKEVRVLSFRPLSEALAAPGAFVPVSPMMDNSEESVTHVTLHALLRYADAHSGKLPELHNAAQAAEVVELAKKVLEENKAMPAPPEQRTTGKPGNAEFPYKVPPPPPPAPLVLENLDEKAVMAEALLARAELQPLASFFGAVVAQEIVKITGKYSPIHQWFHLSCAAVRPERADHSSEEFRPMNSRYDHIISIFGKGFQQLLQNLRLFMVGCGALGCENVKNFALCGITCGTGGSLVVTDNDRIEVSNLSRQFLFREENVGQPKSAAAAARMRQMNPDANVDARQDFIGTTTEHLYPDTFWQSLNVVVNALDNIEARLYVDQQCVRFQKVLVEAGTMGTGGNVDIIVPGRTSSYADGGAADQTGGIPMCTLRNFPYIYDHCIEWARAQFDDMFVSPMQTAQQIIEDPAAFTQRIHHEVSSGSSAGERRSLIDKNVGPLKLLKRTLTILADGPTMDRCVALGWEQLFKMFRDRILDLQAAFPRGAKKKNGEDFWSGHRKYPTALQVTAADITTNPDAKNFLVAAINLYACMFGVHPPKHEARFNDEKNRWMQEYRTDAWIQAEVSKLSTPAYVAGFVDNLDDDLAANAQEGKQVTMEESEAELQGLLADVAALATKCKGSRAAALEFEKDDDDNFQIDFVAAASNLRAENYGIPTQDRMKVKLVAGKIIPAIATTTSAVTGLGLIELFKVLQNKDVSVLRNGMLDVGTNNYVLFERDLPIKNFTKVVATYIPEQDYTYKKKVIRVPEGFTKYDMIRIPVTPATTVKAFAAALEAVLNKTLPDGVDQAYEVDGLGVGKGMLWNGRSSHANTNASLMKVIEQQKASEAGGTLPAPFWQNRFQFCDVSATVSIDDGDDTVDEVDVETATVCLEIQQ
# [3] = molecular target: AMP-activated protein kinase, AMPK (Homo sapiens) (UniProt P54646+O43741+P54619+Q9UGJ0+Q9Y478+Q13131+Q9UGI9); assay: AMP-dependent Kinase enzyme assay. An in vitro enzyme assay that detects ADP turnover that is directly proportional to AMPK activity. This uses naive AMPK that is activated during the assay with MK-8722; type: functional; conditions: 30 µM
# [4] = molecular target: Sialic acid-binding Ig-like lectin 9 (Homo sapiens) (UniProt Q9Y336); assay: Hs-Siglec9 ALPHAscreen SOP 20170721; conditions: 10 µM
# Trypanosoma cruzi = assay: Trypanosoma cruzi phosphomannomutase and mannose-1-phosphate guanylyltransferase assay; type: functional; conditions: 10 µM
# [5] = molecular target: T2, Arginase-2, mitochondrial (Homo sapiens) (UniProt P78540); assay: in vitro enzyme assay to detect the production of urea directly proportional to the activity of Arginase II; type: functional; conditions: 33.3 µM; note: in the data most compounds retested in dose-response had high values
# T2 sequence (whole entry): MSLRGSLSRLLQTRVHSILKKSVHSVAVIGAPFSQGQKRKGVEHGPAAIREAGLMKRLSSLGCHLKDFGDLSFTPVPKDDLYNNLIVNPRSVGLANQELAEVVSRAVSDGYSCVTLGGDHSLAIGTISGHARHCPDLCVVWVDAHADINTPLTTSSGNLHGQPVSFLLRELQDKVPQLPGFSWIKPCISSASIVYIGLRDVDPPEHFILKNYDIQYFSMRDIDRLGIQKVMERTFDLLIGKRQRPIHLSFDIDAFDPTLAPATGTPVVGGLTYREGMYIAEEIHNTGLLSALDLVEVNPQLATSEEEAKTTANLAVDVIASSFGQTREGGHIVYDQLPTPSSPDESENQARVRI
# [6] = molecular target: T3, Proteasome subunit beta (Trypanosoma cruzi) (UniProt O96673); assay: Trypanosoma cruzi proteasome chymotrypsin-like activity (TcProtChymo) assay.; note: in the data most compounds retested in dose-response had high values; type: functional; conditions: 9.37 µM
# T3 sequence (whole entry): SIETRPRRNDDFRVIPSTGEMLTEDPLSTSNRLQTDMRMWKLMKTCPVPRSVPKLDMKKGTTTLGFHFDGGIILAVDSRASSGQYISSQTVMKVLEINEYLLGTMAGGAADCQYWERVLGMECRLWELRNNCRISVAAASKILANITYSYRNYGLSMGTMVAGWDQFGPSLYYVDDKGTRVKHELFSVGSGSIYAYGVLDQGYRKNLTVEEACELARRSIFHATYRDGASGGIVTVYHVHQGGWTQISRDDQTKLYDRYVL
# Homo sapiens = organism: Homo sapiens; assay: To identify inhibition of the IFN signalling (Jak-Stat) pathway via expression of an eGFP reporter gene under the control of an IFN-stimulated response element (ISRE) containing MxA promoter.; type: functional; conditions: 30 µM
# [7] = molecular target: T4, Tyrosyl-tRNA synthetase, putative (Trypanosoma cruzi (strain CL Brener)) (UniProt Q4DSP6); assay: Trypanosoma cruzi tyrosyl tRNA synthetase (TcYRS) _High Tyrosine SOP; type: functional; conditions: 30 µM; note: in the data most compounds retested in dose-response had high values
# T4 sequence (whole entry): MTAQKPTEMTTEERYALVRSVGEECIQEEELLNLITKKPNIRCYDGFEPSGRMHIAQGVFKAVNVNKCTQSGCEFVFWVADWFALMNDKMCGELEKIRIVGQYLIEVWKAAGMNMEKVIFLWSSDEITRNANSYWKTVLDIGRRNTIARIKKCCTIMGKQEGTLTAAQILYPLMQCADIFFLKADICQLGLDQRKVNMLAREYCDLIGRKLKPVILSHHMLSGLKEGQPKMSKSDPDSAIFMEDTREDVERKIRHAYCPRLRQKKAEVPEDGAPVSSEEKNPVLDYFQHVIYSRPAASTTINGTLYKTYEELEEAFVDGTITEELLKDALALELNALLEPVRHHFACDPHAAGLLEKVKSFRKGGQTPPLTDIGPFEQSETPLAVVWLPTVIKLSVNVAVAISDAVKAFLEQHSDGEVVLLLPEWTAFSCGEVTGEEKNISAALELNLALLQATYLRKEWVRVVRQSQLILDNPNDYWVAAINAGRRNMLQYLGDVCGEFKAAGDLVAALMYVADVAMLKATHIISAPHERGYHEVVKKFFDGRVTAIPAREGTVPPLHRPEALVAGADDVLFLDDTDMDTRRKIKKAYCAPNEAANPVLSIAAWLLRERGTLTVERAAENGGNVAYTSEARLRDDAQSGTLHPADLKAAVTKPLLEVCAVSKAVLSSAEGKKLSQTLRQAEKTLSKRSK
# [8] = molecular target: T4, Tyrosyl-tRNA synthetase, putative (Trypanosoma cruzi (strain CL Brener)); assay: Trypanosoma cruzi tyrosyl tRNA synthetase (TcYRS) SOP; type: functional; conditions: 30 µM
# [9] = molecular target: Chromo domain-containing protein 1 (Saccharomyces cerevisiae (strain ATCC 204508 / S288c) (Baker's yeast)) (UniProt P32657); assay: ScCHD-1 Enzyme Inhibition Assay; type: functional; conditions: 30 µM; note: in the data most compounds retested in dose-response had high values
# Sequence of Chromo domain-containing protein 1 (Saccharomyces cerevisiae (strain ATCC 204508 / S288c) (Baker's yeast)) (P32657 whole entry, the tested form may be a part): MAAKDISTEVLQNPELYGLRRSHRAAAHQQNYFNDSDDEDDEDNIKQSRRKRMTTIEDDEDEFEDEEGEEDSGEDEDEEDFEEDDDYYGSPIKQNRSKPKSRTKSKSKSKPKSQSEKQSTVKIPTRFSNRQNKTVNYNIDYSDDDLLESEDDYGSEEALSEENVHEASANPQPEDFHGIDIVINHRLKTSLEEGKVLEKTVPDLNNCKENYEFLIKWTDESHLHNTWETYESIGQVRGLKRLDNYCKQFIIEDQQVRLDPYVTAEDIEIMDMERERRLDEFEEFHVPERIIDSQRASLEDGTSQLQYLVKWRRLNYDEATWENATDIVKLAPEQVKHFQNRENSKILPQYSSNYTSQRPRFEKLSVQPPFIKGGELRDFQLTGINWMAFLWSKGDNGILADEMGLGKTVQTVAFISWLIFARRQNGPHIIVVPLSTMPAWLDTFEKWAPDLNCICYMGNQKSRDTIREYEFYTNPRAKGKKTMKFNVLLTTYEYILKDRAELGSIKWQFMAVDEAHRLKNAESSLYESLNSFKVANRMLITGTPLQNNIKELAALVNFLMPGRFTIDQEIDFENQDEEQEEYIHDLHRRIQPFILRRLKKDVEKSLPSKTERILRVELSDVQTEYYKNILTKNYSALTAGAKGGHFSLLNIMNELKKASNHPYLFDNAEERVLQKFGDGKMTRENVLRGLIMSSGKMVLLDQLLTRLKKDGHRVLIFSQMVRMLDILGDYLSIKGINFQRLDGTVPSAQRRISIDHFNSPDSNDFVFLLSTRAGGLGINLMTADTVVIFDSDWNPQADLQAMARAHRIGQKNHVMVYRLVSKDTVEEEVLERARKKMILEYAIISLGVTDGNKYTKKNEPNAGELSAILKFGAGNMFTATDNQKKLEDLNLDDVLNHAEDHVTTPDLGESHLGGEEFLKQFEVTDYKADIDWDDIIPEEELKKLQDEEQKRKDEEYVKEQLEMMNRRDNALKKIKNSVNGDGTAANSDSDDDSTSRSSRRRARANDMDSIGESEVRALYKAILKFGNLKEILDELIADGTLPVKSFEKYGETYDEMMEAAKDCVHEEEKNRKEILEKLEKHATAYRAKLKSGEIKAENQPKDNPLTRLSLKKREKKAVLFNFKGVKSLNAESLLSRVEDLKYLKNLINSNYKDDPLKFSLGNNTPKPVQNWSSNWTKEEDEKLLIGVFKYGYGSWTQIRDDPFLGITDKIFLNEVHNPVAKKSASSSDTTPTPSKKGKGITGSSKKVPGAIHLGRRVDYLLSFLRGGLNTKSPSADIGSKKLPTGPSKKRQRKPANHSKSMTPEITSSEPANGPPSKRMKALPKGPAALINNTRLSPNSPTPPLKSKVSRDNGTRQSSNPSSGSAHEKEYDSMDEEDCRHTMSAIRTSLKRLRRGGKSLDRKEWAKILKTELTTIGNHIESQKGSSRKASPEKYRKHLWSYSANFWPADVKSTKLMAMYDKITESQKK
# Sequence of Protein translocase subunit SecA (Escherichia coli (strain K12)) (P10408 whole entry): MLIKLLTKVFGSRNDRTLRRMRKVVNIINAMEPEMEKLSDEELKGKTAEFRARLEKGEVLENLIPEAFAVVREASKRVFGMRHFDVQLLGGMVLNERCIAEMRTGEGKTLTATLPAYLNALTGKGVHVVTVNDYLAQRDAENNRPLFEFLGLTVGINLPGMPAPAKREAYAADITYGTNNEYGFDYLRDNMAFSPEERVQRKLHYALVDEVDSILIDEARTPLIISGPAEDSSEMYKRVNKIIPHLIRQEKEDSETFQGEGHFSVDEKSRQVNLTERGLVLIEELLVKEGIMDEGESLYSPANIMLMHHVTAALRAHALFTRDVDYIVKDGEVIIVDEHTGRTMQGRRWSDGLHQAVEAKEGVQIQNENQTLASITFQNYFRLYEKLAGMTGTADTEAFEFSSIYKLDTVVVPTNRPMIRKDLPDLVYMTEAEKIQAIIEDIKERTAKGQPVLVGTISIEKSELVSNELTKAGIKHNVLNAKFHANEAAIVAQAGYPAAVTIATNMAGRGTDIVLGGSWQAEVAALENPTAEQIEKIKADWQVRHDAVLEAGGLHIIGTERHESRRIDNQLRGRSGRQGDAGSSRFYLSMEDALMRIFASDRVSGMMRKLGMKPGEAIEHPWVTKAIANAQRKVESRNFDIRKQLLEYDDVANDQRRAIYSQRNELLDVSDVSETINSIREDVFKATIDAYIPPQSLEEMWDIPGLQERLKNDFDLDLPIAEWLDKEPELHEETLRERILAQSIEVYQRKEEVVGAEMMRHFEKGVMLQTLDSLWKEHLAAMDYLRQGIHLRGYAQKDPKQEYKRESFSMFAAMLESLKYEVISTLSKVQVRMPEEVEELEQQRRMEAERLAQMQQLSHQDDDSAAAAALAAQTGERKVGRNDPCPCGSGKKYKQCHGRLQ
# Sequence of Sialic acid-binding Ig-like lectin 9 (Homo sapiens) (Q9Y336 whole entry): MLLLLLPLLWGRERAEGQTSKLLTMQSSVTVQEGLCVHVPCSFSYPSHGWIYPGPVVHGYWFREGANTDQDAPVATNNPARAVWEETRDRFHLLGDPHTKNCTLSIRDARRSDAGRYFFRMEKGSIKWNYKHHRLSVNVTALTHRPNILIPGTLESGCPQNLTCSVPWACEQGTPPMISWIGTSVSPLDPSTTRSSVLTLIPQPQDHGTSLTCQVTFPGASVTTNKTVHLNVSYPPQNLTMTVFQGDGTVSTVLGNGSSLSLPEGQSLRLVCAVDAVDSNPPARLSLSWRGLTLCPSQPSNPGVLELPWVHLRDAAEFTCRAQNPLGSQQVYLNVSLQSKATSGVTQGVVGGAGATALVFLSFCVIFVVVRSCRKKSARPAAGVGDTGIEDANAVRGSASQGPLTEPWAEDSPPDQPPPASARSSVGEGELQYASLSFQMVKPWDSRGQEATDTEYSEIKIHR
Compound,Percent Effect [1] [%],Percent Effect [2] [%],Percent Effect [3] [%],Percent Effect [4] [%],Percent Effect (Trypanosoma cruzi) [%],Percent Effect [5] [%],Percent Effect [6] [%],Percent Effect (Homo sapiens) [%],Percent Effect [7] [%],Percent Effect [8] [%],Percent Effect [9] [%]
Cc1ccc(C)c(OC2CCN(C(=O)c3ccc(O)nc3)CC2)c1,-1.92,15.8,-2.4,7.02,3.76,0.383,17.5,10.8,8.33,21.9,-11.2
Cn1cccc1C(=O)N[C@@H]1CN(CC2CC2)[C@@H]2COC[C@@H]21,-2.02,5.33,-1.14,25.9,-7.14,-54.7,-2.73,-2.91,1.04,7.5,-7.28
CC1CCCN(CCNC(=O)c2cncnc2C(C)C)C1 (configuration not stated),-2.89,6.94,-1.93,-5.17,-4.96,0.442,8.25,-15.9,4.21,12.8,-3.15
CC(C)CCN1Cc2c(C(=O)O)ncn2-c2ccccc2S1(=O)=O,0.538,16.2,16.3,-10.3,-3.42,0.319,10.7,10.4,4.32,10.3,-8.5
COC(=O)c1sccc1S(=O)(=O)NCC1(O)CCOc2ccccc21 (configuration not stated),-3.54,0,5.9,-3.21,-3.72,1.82,1.77,4.11,0,7.5,-4.1
CNc1nc(CNC(=O)Nc2cccc(-c3nnco3)c2)cs1,-5.07,8.11,1.7,-1.65,-3.81,-4.25,4.13,-4.5,2.97,1.22,4.29
c1coc(-c2noc(CN3CCC(c4ccn[nH]4)CC3)n2)c1,-1.24,5.41,-3.37,31.9,5.02,0,16.4,3.15,-1.59,7.32,-4.25
Cn1cc(CN2CC3(CCN(C(=O)c4cscn4)C3)C2)cn1,-1.74,19.2,-7.29,10.7,3.77,-3.19,9.85,4.08,10.4,16.1,-10.8
Cc1ccc(-n2nnc(C(=O)Nc3cc(C)nn3C)c2C2CC2)cc1,-8.29,5.41,1.63,-1.73,-3.99,1.66,8.98,33.1,3.96,1.22,1
COc1cc(CNC(=O)NCc2c(C)cc(C)[nH]c2=O)ccc1C,-6.17,7.89,-0.139,4.36,5.64,1.15,11.9,6.94,2.45,12.2,-9.57
Cc1cnn(CCNCC(=O)NCc2ccccc2)c1,-0.968,5.26,-2.33,11.4,2.15,-4.68,0.0846,-25,6.4,6.17,4.48
Cn1cccc1C(=O)N1CC[C@H]2C[C@@H](c3ccncn3)O[C@@H]2C1,-5.79,13.5,3.37,-2.88,-0.684,6.69,14.6,2.31,4.32,5.13,-0.0971
CCC(C)NC(=O)Nc1ccc(CN2CCOC2=O)cc1 (configuration not stated),-5.29,-6.94,-16.3,-0.797,-5.15,0,12.1,21,-2.1,-5.13,-1.28
Cc1cc(C)c(CNC(=O)NCC(c2ccccc2)N(C)C)c(=O)[nH]1 (configuration not stated),-3.19,-2.63,-5.47,13.4,2.52,1.08,-0.592,4,7.39,18.5,-3.01
O=C1CC2(CCN(CC3CCOC3)CC2)CN1Cc1cc(F)cc(F)c1 (configuration not stated),-5.41,12.5,-5.76,26.3,4.37,16.3,9.65,-12.9,2.1,10.3,-4.1
Cc1cc(C)n(CC2CCCCN2Cc2cscn2)n1 (configuration not stated),-3.65,13,-3.15,14.9,-1.27,4.42,7.52,12.4,7.62,11.8,-10.8
CN(C)C(=O)CN1CCC2(CCN(Cc3nccs3)CC2)C1=O,-0.585,10.7,0.545,-5.07,-9.46,-60.4,12.5,13.1,-12.5,5,-7.73

# — ChEMBL document CHEMBL3988442, “University of Dundee, Small-Polar-MMV Screening Library” (2021)
